Assay outcomes from PubChem BioAssay.
DT40 TDP1 CPT – qHTS for Inhibitors of human tyrosyl-DNA phosphodiesterase 1 (TDP1): qHTS in cells in presence of CPT; Potency, µM (doses to about 46.2 µM), for the others: at the top dose activity change, negative = growth inhibition, most hits filed as inhibitors; chicken DT40 Tdp1-/-;hTDP1 cells + 20 nM CPT, ATP luminescence, 48 h; AID 686979, 2013; actives 12% (n = 420,000); further: potency means the concentration at half of the fitted maximal effect; nearly all actives have a fitted effect of over 55% in size
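Cell growth measured by CellTiter-Glo luminescence after a minimum 48 h, 37 C compound exposure with 20 nM CPT in Tdp1-knockout DT40 cells stably expressing hTDP1, seeded 400/well; qHTS titration format.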
HT1080 IDH1KD tx – qHTS for induction of synthetic lethality in tumor cells producing 2HG: qHTS for the HT-1080-IDH1KD cell line | Potency, µM (titrated, usually from 46.1 µM), for the others: at the top dose activity, negative = toxicity, most hits filed as cytotoxic | actives 2% (n = 360,000) | HT-1080 IDH1 knockdown viability, ATP luminescence, 48 h;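 further: potency means the concentration at half of the fitted maximal effect; 0% = DMSO wells and -100% = cell-free medium wells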
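Using the IDH1-knockdown HT-1080 line run in the same batch and compound series as the NT line, viability after 48 h at 37 °C was determined by CellTiter-Glo luminescence and expressed as % activity.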
TDP1 cell noCPT – qHTS for Inhibitors of human tyrosyl-DNA phosphodiesterase 1 (TDP1): qHTS in cells in absence of CPT. DT40 Tdp1-/- hTDP1 cells, no CPT, ATP luminescence, 48 h. Potency, µM (doses to about 46.2 µM), for inactives: top-dose activity change, negative = growth inhibition, most hits filed as inhibitors. actives 15% (n = 420,000); further: potency means the concentration at half of the fitted maximal effect; nearly all actives have a fitted effect of over 55% in size
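Chicken DT40 Tdp1-/- cells stably complemented with human TDP1 were seeded at 400 cells/well with DMSO in place of 20 nM camptothecin. After compound pinning, cells grew at least 48 hr at 37 °C; viability read by CellTiter-Glo luminescence.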
HT1080NT lethal – qHTS for induction of synthetic lethality in tumor cells producing 2HG: qHTS for the HT-1080-NT fibrosarcoma cell line | actives 1.6% (n = 360,000) | Potency, µM (doses to about 46.1 µM), without a hit: at the highest dose activity, negative = less viability, actives largely listed as cytotoxic | AID 686970, 2013 | HT-1080-NT fibrosarcoma viability, CellTiter-Glo ATP luminescence, 48 h;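 further: NT is the 2HG producing partner of a matched IDH1 knockdown line; potency means the concentration at half of the fitted maximal effect; 0% = DMSO-treated cells and -100% = media-only wells without cells; nearly all actives have a fitted effect of over 55% in size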
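Luminescent CellTiter-Glo readout after 48 hours of compound exposure at 37 degrees C defined viability of HT-1080-NT cells. Activity was normalized to DMSO wells and cell-free media wells; concentration-response curves were fitted and assigned curve classes.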
uPA generation – qHTS for Inhibitors of Cell Surface uPA Generation | cell surface uPA generation assay, qHTS | Potency, µM (highest dose often 38.3 µM), for the others: top-dose activity change, negative = inhibition, hits mostly inhibitors | actives 0.31% (n = 330,000); active means well fitted inhibition curve with a large enough effect; inconclusive means small, poorly fitted or top-dose-only effect; inactive means no such curve, though single readings can be large or run the other way; tested in mouse RAW 264.7 cells; further: potency means the concentration at half of the fitted maximal effect; nearly all actives have a fitted effect of over 55% in size
IL-1B inflam inh – qHTS for Inhibitors of Inflammasome Signaling: IL-1-beta AlphaLISA Primary Screen; actives 4.7% (n = 360,000); THP-1 LPS/ATP IL-1B secretion, AlphaLISA, 16 h; hits give low values; activity change, % at 57.5 µM; in the data active means activity change below about -50%; inconclusive means mostly about -30% to -49%
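Secreted IL-1B measured by AlphaLISA bead assay after 16 h compound exposure of THP-1 cells; compounds (final up to 57.5 uM) added 1 h before LPS (250 ng/mL) and ATP (1.25 mM) stimulation; lower signal means less secretion.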
Numbers without * were called inactive; ? = inconclusive; . = not tested or not shown; [ ] = another dose, or the depositor's remark. A selection: hits, their analogues and other compounds. The true share with any hit is near 19%. Unless noted, the call rests on the fitted dose curve; in most records, active means well fitted curve in the direction sought with a large enough effect; inconclusive means small, poorly fitted or top-dose-only effect, or another doubt; inactive means no such curve, though single readings can be large; an effect the other way counts as inactive or inconclusive. Unless noted, on the % scale 0 is the no-effect control and ±100 the full control effect.

SMILES	DT40 TDP1 CPT	HT1080 IDH1KD tx	TDP1 cell noCPT	HT1080NT lethal	uPA generation	IL-1B inflam inh
COc1ccccc1N1CCN(/N=C/C(Cl)=C/c2ccccc2)CC1	25.9µM*	-12.0%	16.4µM*	-2.3%	7.1%	?
CC(=O)N1c2ccc(S(=O)(=O)NCC3CCC(C(=O)NCc4ccc(C)cc4)CC3)cc2CC1C (configuration not stated)	20.6µM*	0.8%	14.6µM*	?	-16.7%	1.4
Cc1nc(Cl)c(Cl)n1CCOc1ccccc1	3.1%	-12.3%	-0.8%	-0.5%	-1.1%	.
CCc1ccc(Sc2cc(C(=O)NCCN3CCOCC3)c3ccccc3n2)cc1	?	-15.4%	14.6µM*	-11.8%	-2.7%	?
Cc1cccc(OCCn2c(-c3ccco3)nc3ccccc32)c1	?	-10.0%	?	-2.6%	-5.3%	-1.7
C[C@H]1CN([C@@H](C)CO)C(=O)Cc2cc(NC(=O)CCC(F)(F)F)ccc2O[C@H]1CN(C)S(C)(=O)=O	12.3%	10.2%	3.0%	10.8%	10.4%	14.1
C=CCNC(=O)c1c(N)n(-c2cccc(S(N)(=O)=O)c2)c2nc3ccccc3nc12	14.6µM*	?	11.6µM*	?	-2.9%	-58.8*
CCCCOC(=O)c1ccc(NC(=O)/C(C#N)=C/c2ccc(-c3ccccc3)o2)cc1	16.4µM*	.	16.4µM*	.	.	.
CC[n+]1c(/C=C/N(C)c2ccccc2)n(-c2ccccc2)c2ccc(-c3nc4ccccc4s3)cc21	0.82µM*	5.8µM*	0.731µM*	?	-12.4%	-101.5*
COc1cccc(/C=N/NC(=O)c2cnccn2)c1O	?	16.4µM*	?	?	-11.5%	76.1
COc1ccc(CC(=O)NC(C)C2COc3ccccc3O2)cc1OC (configuration not stated)	-12.7%	-2.1%	-24.7%	-0.9%	2.6%	0.3
COc1cc(OC)c2c(-c3ccccc3)cc(=O)oc2c1C(CCN1CCOCC1)c1ccc(N(C)C)cc1 (configuration not stated)	5.8µM*	-19.4%	6.51µM*	-1.7%	?	0.0
C[C@H]1CN([C@@H](C)CO)S(=O)(=O)c2ccc(Br)cc2O[C@@H]1CN(C)Cc1cccc(F)c1	16.4µM*	-22.8%	16.4µM*	?	.	-26.5
Cc1ccc(C(=O)c2oc3ccccc3c2NC(=O)c2cc(-c3ccc(Cl)cc3)on2)cc1	10.2%	.	-3.6%	.	.	.
COc1ccc(Cl)cc1NS(=O)(=O)c1cccc2cccnc12	?	?	?	-24.5%	-1.9%	38.4
Cc1noc(C)c1-c1ccc(C(=O)Nc2cccc(C(F)(F)F)c2)c2occc12	16.4µM*	?	20.6µM*	?	.	-6.7
CCOC(=O)c1cc(-c2ccccc2)n(CC(=O)Nc2cc(OC)cc(OC)c2)c1C	20.6µM*	-15.9%	16.4µM*	-17.3%	-1.0%	1.0
CC(=O)NC(Cc1ccc(C)cc1)C(=O)NC1CCN(S(=O)(=O)c2ccccc2)CC1 (configuration not stated)	-2.1%	9.1%	15.0%	1.1%	-0.2%	-9.4
CS(=O)(=O)N1CCC2(CC1)CN(c1cccc(-c3ccccc3)c1)C2	?	.	18.4µM*	.	.	.
CC(=O)NC(CC(=O)OC(C)C(=O)Nc1ncc(Cl)cc1Cl)c1ccccc1 (configuration not stated)	18.5%	13.2%	1.6%	8.4%	-10.4%	0.0
O=C(NC(=S)NCCCN1CCOCC1)c1cccc2ccccc12	3.9%	9.1%	6.6%	0.5%	.	-5.8
COc1ccc(Cl)cc1N(C)C(=O)CCc1nc(-c2ccc(C)cc2)no1	18.4µM*	1.0%[9.24 µM]	23.1µM*	-20.2%	26.1%	-3.2
O=C(NC(=S)Nc1ccccc1N1CCCC1)c1ccc(F)cc1	?	-17.9%	?	-2.4%	16.5%	-11.1
Cc1cc(Cl)nc(SCC(=O)c2ccccc2)n1	-14.7%	7.4%	14.2%	9.0%	1.8%	?
COc1ccc(N(CC(=O)NCCSCc2ccc(Cl)cc2)S(C)(=O)=O)cc1Cl	?	-9.9%	?	-2.7%	-13.1%	2.5
SMILES	DT40 TDP1 CPT	HT1080 IDH1KD tx	TDP1 cell noCPT	HT1080NT lethal	uPA generation	IL-1B inflam inh
COc1ccc(C(=O)Oc2cccnc2)cc1OC	-0.2%	10.2%	?	11.2%	1.5%	43.8
CC(C)C(=O)Nc1cccc(COc2ccc(CN(CCc3ccccc3)C(=O)OC(C)(C)C)cc2)c1	25.9µM*	-8.2%	13µM*	?	-12.2%	-28.5
CCOc1ccc(NC(=O)C(=O)N/N=C/c2cccnc2)cc1	-4.2%	19.7%	21.6%	1.0%	3.3%	5.7
Cc1cccc(Nc2ncc3c(n2)CC(c2ccco2)CC3=O)c1 (configuration not stated)	?	?	20.6µM*	?	2.9%	?
Cc1ccc([C@@H]2CC=C(C(=O)O)CN2S(=O)(=O)c2ccc(C)cc2)cc1	-2.1%	7.4%	0.3%	3.2%	13.4%	53.6
O=C(CSc1nc2ncccc2[nH]1)Nc1cc(F)ccc1F	-2.7%	.	?	.	.	.
COc1cccc(-c2nc(CCl)cs2)c1OC	2.31µM*	6.2%	6.51µM*	1.9%	.	1.2
COc1cc(NC(=O)CN2C(=O)C(c3ccccc3)=NC2(C)C)cc(OC)c1	2.9%	-0.2%	2.2%	-2.7%	24.2%	8.8
Cc1cccc2c1-c1sc(C(=O)N(C)c3cccc(C(F)(F)F)c3)cc1CO2	?	.	23.1µM*	.	.	.
COc1ccc(-n2c(O)c(/C=N/NS(=O)(=O)c3ccc(C)cc3)c3ccccc3c2=O)cc1OC	18.4µM*	-17.6%	16.4µM*	-8.7%	-13.9%	20.3
CC(=O)N1c2ccc(S(=O)(=O)N3CCC(C(=O)NCc4ccccc4Cl)CC3)cc2CC1C (configuration not stated)	-6.0%	0.0%	?	2.3%	8.3%	-6.1
CCS(=O)(=O)N1Cc2ccccc2CC1C(=O)Nc1ccc(F)cc1 (configuration not stated)	-3.2%	-1.9%	-3.4%	29.2%	8.6%	16.3
COc1cc(C(=O)Nc2sc3c(c2C(=O)NCc2ccco2)CCCC3)cc(OC)c1OC	?	-24.0%	20.6µM*	-3.5%	-1.5%	?
COc1ccccc1C(=O)N/C(=C/c1cccc([N+](=O)[O-])c1)C(=O)Nc1cccc(C(=O)O)c1	20.6µM*	15.6%	?	22.5%	1.2%	-7.6
